Measured values as given in PubChem BioAssay AID1159580 (chemical genetic matrix, 2015).
Several values for one entry are separate records, joined by “and”; a condition that tells them apart may be missing. Identical values can stand only once. Screen size: about 5,500 compounds; about 2,000 (36%) were called active. Inconclusive results (about 18%) are left out. Cut-off read from the data, not from the text of the source: active = normalized growth mostly below about 0.91 (no sharp cut-off); inconclusive = no clear call, values can overlap the other calls; inactive = mostly above about 0.92. Some of the results follow.

Test: chemical genetic growth profiling, strain panel (AID 1159580);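 note: tested at 20 µM; growth read once vehicle control cultures reached saturation at 30 °C; 1 = growth at the plate median or of vehicle wells; lower values mean less growth of the strain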
Details: S. cerevisiae deletion strains, growth OD

Measured: normalized growth

CS(=O)(=O)c1ccc(C2=C(c3ccccc3)C(=O)OC2)cc1
inactive: locus YAL013W, strain DEP1, active compounds read low 0.996 | locus YAL021C, strain ccr4, active compounds read low 0.955 | locus YAL026C, strain drs2, active compounds read low 0.985 | locus YAL030W, strain snc1, active compounds read low 0.971 | locus YBL061C, strain skt5, active compounds read low 0.972 | locus YBR009C, strain hhf1, active compounds read low 0.959 | locus YBR021W, strain FUR4, active compounds read low 0.986 | locus YBR023C, strain chs3, active compounds read low 0.979 | locus YBR171W, strain sec66, active compounds read low 0.983 | locus YBR229C, strain ROT2, active compounds read low 1 | locus YBR231C, strain swc5, active compounds read low 1 | locus YBR279W, strain paf1, active compounds read low 0.987 | locus YCL011C, strain gbp2, active compounds read low 0.975 | locus YCL016C, strain dcc1, active compounds read low 0.98 | locus YCL029C, strain bik1, active compounds read low 0.994 | locus YCL061C, strain MRC1, active compounds read low 0.986 | locus YCL069W, strain vba3, active compounds read low 0.976 | locus YCR088W, strain abp1, active compounds read low 0.985 | locus YDL005C, strain med2, active compounds read low 0.983 | locus YDL035C, strain GPR1, active compounds read low 0.973 | locus YDL040C, strain nat1, active compounds read low 0.984 | locus YDL074C, strain BRE1, active compounds read low 0.929 | locus YDL101C, strain DUN1, active compounds read low 0.99 | locus YDL134C, strain PPH21, active compounds read low 1.01 | locus YDL185W, strain tfp1, active compounds read low 0.963 | locus YDL192W, strain arf1, active compounds read low 0.98 | locus YDR001C, strain nth1, active compounds read low 0.985 | locus YDR069C, strain doa4, active compounds read low 0.967 | locus YDR101C, strain arx1, active compounds read low 0.995 | locus YDR137W, strain rgp1, active compounds read low 1.02 | locus YDR150W, strain NUM1, active compounds read low 0.991 | locus YDR159W, strain sac3, active compounds read low 0.968 | locus YDR162C, strain NBP2, active compounds read low 0.979 | locus YDR195W, strain ref2 0.963 | locus YDR297W, strain sur2, active compounds read low 0.983 | locus YDR318W, strain mcm21, active compounds read low 0.983 | locus YDR334W, strain swr1, active compounds read low 0.968 | locus YDR335W, strain msn5, active compounds read low 0.982 | locus YDR388W, active compounds read low 0.991 | locus YDR392W, strain spt3, active compounds read low 0.954 | locus YDR502C, strain sam2, active compounds read low 0.983 | locus YEL003W, strain gim4, active compounds read low 0.977 | locus YEL037C, strain rad23, active compounds read low 0.992 | locus YEL061C, strain CIN8 (second series), active compounds read low 0.97 | locus YEL061C, strain CIN8, active compounds read low 0.984 | locus YER015W, strain faa2, active compounds read low 0.98 | locus YER016W, strain bim1, active compounds read low 0.985 | locus YER110C, active compounds read low 0.988 | locus YER111C, strain swi4, active compounds read low 0.978 | locus YER155C, strain BEM2 (second series), active compounds read low 0.98 | locus YER155C, strain BEM2, active compounds read low 1.04 | locus YER167W, strain BCK2, active compounds read low 0.989 | locus YFR010W, strain ubp6, active compounds read low 0.961 | locus YGL078C, strain dbp3, active compounds read low 0.996 | locus YGL086W, strain mad1, active compounds read low 0.983 | locus YGL167C, strain pmr1, active compounds read low 0.971 | locus YGL173C, strain kem1, active compounds read low 0.989 | locus YGL227W, strain vid30, active compounds read low 0.969 | locus YGL240W, strain doc1, active compounds read low 0.975 | locus YGL248W, strain PDE1, active compounds read low 1 | locus YGL253W, strain hxk2, active compounds read low 0.987 | locus YGR078C, strain PAC10, active compounds read low 0.957 | locus YGR135W, strain pre9, active compounds read low 0.979 | locus YGR229C, strain SMI1, active compounds read low 0.971 | locus YGR252W, strain gcn5, active compounds read low 0.967 | locus YHR013C, strain ard1, active compounds read low 0.971 | locus YHR027C, strain rpn1, active compounds read low 0.963 | locus YHR030C, strain SLT2, active compounds read low 0.994 and 1.03 | locus YHR079C, strain IRE1 (second series), active compounds read low 0.992 | locus YHR079C, strain IRE1, active compounds read low 1.03 | locus YHR094C, strain hxt1, active compounds read low 0.984 | locus YHR129C, strain ARP1, active compounds read low 1 | locus YHR142W, strain chs7, active compounds read low 0.984 | locus YHR200W, strain rpn10, active compounds read low 0.969 | locus YIL066C, strain RNR3, active compounds read low 1.01 | locus YIL073C, strain SPO22, active compounds read low 0.936 | locus YIL125W, strain kgd1, active compounds read low 0.999 | locus YIR030C, strain dcg1, active compounds read low 0.987 | locus YJL092W, strain hpr5, active compounds read low 0.984 | locus YJL095W, strain BCK1 (second series), active compounds read low 0.977 | locus YJL095W, strain BCK1, active compounds read low 0.951 and 1.01 | locus YJL115W, strain asf1, active compounds read low 0.962 | locus YJL129C, strain trk1, active compounds read low 0.978 | locus YJL134W, strain LCB3, active compounds read low 0.998 | locus YJL154C, strain vps35, active compounds read low 0.991 | locus YJL164C, strain tpk1, active compounds read low 0.965 | locus YJL166W, strain qcr8, active compounds read low 0.986 | locus YJL168C, strain set2, active compounds read low 0.993 | locus YJL187C, strain SWE1 (second series), active compounds read low 0.989 | locus YJL187C, strain SWE1, active compounds read low 0.981 | locus YJR043C, strain POL32, active compounds read low 0.955
